Test results taken from PubChem BioAssay (NCATS).
“And” between values parts separate entries of the source, which are not always exact repeats. Identical values can stand only once. Records with an inconclusive call do not appear. The source made the active and inactive calls. Unless noted, calls follow the shape of the dose curve; as a rule, active = well fitted curve in the direction sought with a large enough effect; inconclusive = small, poorly fitted or top-dose-only effect, or another doubt; inactive = no such curve, though single readings can be large; an effect the other way counts as inactive or inconclusive.

Legend:
[1] = AP1 Signaling Pathway (AID 357; active = well fitted curve in either direction with a large enough effect, not every such curve was filed as active;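 also: ME-180 reporter cells stimulated with EGF at its EC50 level; % is scaled to controls: 0 for no effect and ±100 for the full control effect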); conditions: ME-180 AP-1-bla reporter, EGF-induced, beta-lactamase ratio, 5 h; at 7.69 µM (top of the series) unless noted
Outline: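 Cells are seeded overnight, exposed to compound titrations and an EC50 level of EGF for 5 hours at 37 °C, then loaded with CCF4 dye for 2.5 hours. Beta-lactamase activity under the AP-1 element is read as a blue/green ratio.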

[2] = target: Cytochrome P450 1A2 (Homo sapiens) (UniProt P05177); assay: p450-cyp1a2 (AID 410; calls by dose curve; also: potency is read from the fitted curve at half-maximal effect;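 as to activity change, negative = inhibition: -100% = full effect of reference inhibitor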)
Outline: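 O-Demethylation of luciferin 6' methyl ether by human CYP1A2 is monitored as luciferase luminescence. Substrate sits at Km (100uM); enzyme is 20nM. Values are scaled to 57 uM furafylline as maximal inhibition.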

[3] = NFAT Signaling Pathway (AID 444; active = well fitted curve in either direction with a large enough effect, not every such curve was filed as active;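 also: carbachol stimulus at about its EC50 of 1 µM final; % is scaled to controls: 0 for no effect and ±100 for the full control effect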); conditions: Jurkat NFAT-bla M1, carbachol, beta-lactamase ratio, 5 h; at 7.69 µM (top of the series) unless noted
Outline: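 Read-out: CCF4 FRET ratio (460 nm/530 nm) after 1 h RT dye loading, used for %activity and AC50 from titration series. Cells: Jurkat NFAT-β-lactamase/M1 line, treated with compound plus 1 uM carbachol for 5 h, 37 °C.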

[4] = Stat Signaling Pathway (AID 446; active = well fitted curve in either direction with a large enough effect, not every such curve was filed as active;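 also: ME-180 cervical cancer cells given 40 pM IL-6 alongside compound; SIE-controlled beta-lactamase reporter measured as 460/530 nm FRET emission ratio; % is scaled to controls: 0 for no effect and ±100 for the full control effect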); conditions: ME-180 (cervical carcinoma) SIE beta-lactamase reporter, IL-6 stimulated, 5 h; at 7.69 µM (top of the series) unless noted
Outline: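 Compound effects on IL-6-induced STAT reporter activity were measured in ME-180 cells. After overnight culture, cells were co-treated with 40 pM IL-6 for 5 hrs before beta-lactamase substrate loading at room temperature.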

[5] = target: Glucocorticoid receptor (Homo sapiens) (UniProt P04150); assay: GR-GFP Redistribution (AID 450;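 active = compounds whose dose series gives a full or clear partial fitted curve of increased nuclear translocation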; also: potency is read from the fitted curve at half-maximal effect); conditions: U2OS GR-GFP nuclear translocation, laser cytometry, 2 h
[6] = target: Glucocorticoid receptor (Homo sapiens) (UniProt P04150); assay: GR-EFC Redistribution (AID 451; calls by dose curve; also: potency is read from the fitted curve at half-maximal effect); conditions: CHO-K1 GR-EFC translocation, beta-gal luminescence, 2 h
Outline: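 Translocation of GR-ED fusion to nuclear EA restores b-gal, read by luminescence after 1 h room-temperature detection. Engineered CHO-K1 biosensor cells, 1,000/well, exposed 2 h at 37 C to titrations up to 46 uM final.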

[7] = target: Mitogen-activated protein kinase 10 (Mus musculus) (UniProt Q61831); assay: JNK3 AlphaScreen Assay (AID 530; active = well fitted curve in either direction with a large enough effect, not every such curve was filed as active;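 also: kinase came from lysate of stimulated human HepG2 cells; signal reports phosphorylation of biotinylated GST-cJun 1-79 at Ser73 with 10 µM ATP; % is scaled to controls: 0 for no effect and ±100 for the full control effect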)
Outline: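 qHTS titrations with 15 min compound pre-incubation before adding ATP (10 uM final). Read-out: AlphaScreen of Ser73-phosphorylated biotin-GST-cJun using HepG2 lysate JNK3 activated by IL-1β and TNFα.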

[8] = target: 3',5'-cyclic-AMP phosphodiesterase 4B (Homo sapiens) (UniProt Q07343); assay: qHTS Assay for Inhibitors of PDE-IV (AID 607; active = well fitted activation curve with a large enough effect in the main read-out, with a control signal flat, not every such curve was filed as active; also: % of control where 0% means no effect)
Outline: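 ACTOne HEK293 cells carry a modified cAMP-gated CNG channel and express endogenous PDE4; plated 1000 cells/well, compounds up to 22.9 uM final. Membrane-potential dye fluorescence (ex 535/em 590) was read; parental cells received 10 uM forskolin + 100 uM RO 20-1724.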

[9] = qHTS Assay for Lipid Storage Modulators (AID 1519; calls by dose curve); conditions: Drosophila S3 cells, BODIPY lipid droplet/cell ratio, laser cytometry, cells loaded with oleic acid
Outline: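 Cells seeded at 5,000 per well were treated with compounds over a concentration series and loaded with oleic acid (400 uM, as added). Lipid droplet fluorescence (488 nm excitation, 500-530 nm channel) was read by laser-scanning cytometry and normalized to 20 uM Triacsin C.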

[10] = target: Ubiquitin carboxyl-terminal hydrolase 1 (Homo sapiens) (UniProt O94782); assay: Inhibitors of USP1/UAF1: Pilot qHTS (AID 504865);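 also: rhodamine fluorescence freed from ubiquitin-rhodamine substrate followed over time; top concentration of the series differs between compounds; % is scaled to controls: 0 for no effect and ±100 for the full control effect; nearly all actives have a fitted effect of over 35% in size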
Outline: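 Enzyme-free wells gave the negative control, while test wells held 1nM USP1/UAF1 preincubated with compound for 15 min at room temperature. Ub-Rho at 150nM final started the reaction, and fluorescence at 480/540 nm was recorded kinetically.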

[11] = target: Luciferin 4-monooxygenase (Photinus pyralis) (UniProt P08659); assay: Biochemical firefly luciferase enzyme assay for NPC (AID 624030);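 also: purified P. pyralis luciferase at 10 nM with luciferin and ATP substrate; 0% = DMSO and -100% = full luciferase inhibition by PTC124 control; nearly all actives have a fitted effect of over 70% in size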
Outline: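 Direct inhibition of firefly luciferase enzyme (10 nM final, 50 mM Tris Acetate) assessed by luminescence within 5 minutes. Percent activity scaled between DMSO and PTC124 positive control, with concentration-effect curves classified by fit quality and response.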

[12] = qHTS profiling for inhibitors of Plasmodium falciparum proliferation (AID 504749);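 also: 0% = DMSO vehicle and full inhibition = artemisinin control; nearly all actives have a fitted effect of over 60% in size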; conditions: P. falciparum in erythrocytes, SYBR Green DNA, 72 h, at 12.8 µM (top of the series)
Outline: (§1)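 SYBR Green fluorescence of parasite DNA, read after lysis and overnight dark incubation, measured growth over 72 h in erythrocyte culture at 0.3% parasitemia and 2.5% hematocrit. Data normalised to DMSO and 0.29 uM artemisinin, with plate-drift correction.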

[13] = system: CP238; assay: as above; conditions: P. falciparum in erythrocytes, SYBR Green DNA, 72 h; series mostly up to 12.8 µM
Outline: as §1

[14] = system: CP262; assay: as above; conditions: P. falciparum in erythrocytes, SYBR Green DNA, 72 h; series mostly up to 12.8 µM
Outline: as §1

[15] = system: CP325; assay: as above; conditions: P. falciparum in erythrocytes, SYBR Green DNA, 72 h; series mostly up to 12.8 µM
Outline: as §1

[16] = system: ECU; assay: as above; conditions: P. falciparum in erythrocytes, SYBR Green DNA, 72 h; series mostly up to 12.8 µM
Outline: as §1

[17] = system: FAB9; assay: as above; conditions: P. falciparum in erythrocytes, SYBR Green DNA, 72 h; series mostly up to 12.8 µM
Outline: as §1

[18] = system: HB3; assay: as above; conditions: P. falciparum in erythrocytes, SYBR Green DNA, 72 h; series mostly up to 12.8 µM
Outline: as §1

[19] = system: JCK; assay: as above; conditions: P. falciparum in erythrocytes, SYBR Green DNA, 72 h; series mostly up to 12.8 µM
Outline: as §1

[20] = target: Cytochrome P450 3A4 (Homo sapiens) (UniProt P08684); assay: qHTS Assay for Activators of Cytochrome P450 3A4 (AID 885); also: nearly all actives have a fitted effect of over 65% in size
Outline: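 CYP3A4 activity: Luciferin-PPXE O-dealkylation, 25uM substrate, 200mM KPO4, RT throughout. Read-out is luciferase luminescence; higher values reflect activation.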

[21] = measured here: cell count channel max response
[22] = measured here: lipid channel max response

Sequence of Cytochrome P450 1A2 (Homo sapiens) (P05177 whole entry, looked up): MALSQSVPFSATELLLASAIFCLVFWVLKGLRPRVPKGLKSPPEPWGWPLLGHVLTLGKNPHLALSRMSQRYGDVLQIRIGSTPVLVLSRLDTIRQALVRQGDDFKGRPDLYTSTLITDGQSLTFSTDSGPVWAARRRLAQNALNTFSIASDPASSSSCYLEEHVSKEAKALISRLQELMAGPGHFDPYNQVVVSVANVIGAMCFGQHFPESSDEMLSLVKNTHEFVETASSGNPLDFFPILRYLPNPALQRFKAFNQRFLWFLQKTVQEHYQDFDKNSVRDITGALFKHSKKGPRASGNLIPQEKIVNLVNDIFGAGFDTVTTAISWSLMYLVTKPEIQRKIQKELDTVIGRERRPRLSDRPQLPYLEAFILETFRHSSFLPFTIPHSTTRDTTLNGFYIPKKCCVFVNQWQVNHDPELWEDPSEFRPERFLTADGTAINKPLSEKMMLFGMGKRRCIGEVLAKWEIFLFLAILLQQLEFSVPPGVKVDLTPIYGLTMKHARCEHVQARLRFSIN
Sequence of Ubiquitin carboxyl-terminal hydrolase 1 (Homo sapiens) (O94782 whole entry, looked up): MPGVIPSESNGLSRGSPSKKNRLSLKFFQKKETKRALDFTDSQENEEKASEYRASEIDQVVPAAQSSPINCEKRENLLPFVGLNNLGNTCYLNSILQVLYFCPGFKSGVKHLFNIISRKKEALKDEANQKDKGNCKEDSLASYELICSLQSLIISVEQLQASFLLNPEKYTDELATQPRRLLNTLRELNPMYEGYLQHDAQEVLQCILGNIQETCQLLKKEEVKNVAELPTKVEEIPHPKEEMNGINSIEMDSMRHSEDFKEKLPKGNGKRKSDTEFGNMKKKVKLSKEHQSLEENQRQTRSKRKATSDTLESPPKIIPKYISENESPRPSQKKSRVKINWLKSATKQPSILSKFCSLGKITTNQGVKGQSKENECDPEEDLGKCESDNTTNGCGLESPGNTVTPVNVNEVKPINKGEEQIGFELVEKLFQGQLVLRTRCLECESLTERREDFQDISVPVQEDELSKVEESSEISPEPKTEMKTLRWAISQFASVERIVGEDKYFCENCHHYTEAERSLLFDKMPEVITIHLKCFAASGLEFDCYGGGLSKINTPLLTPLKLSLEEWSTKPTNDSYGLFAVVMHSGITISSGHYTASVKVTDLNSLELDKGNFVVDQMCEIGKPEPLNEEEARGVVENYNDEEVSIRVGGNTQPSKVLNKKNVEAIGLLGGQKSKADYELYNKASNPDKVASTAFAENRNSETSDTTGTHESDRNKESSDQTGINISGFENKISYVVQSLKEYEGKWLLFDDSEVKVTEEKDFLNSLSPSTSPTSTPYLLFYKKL
Sequence of 3',5'-cyclic-AMP phosphodiesterase 4B (Homo sapiens) (Q07343 whole entry, looked up): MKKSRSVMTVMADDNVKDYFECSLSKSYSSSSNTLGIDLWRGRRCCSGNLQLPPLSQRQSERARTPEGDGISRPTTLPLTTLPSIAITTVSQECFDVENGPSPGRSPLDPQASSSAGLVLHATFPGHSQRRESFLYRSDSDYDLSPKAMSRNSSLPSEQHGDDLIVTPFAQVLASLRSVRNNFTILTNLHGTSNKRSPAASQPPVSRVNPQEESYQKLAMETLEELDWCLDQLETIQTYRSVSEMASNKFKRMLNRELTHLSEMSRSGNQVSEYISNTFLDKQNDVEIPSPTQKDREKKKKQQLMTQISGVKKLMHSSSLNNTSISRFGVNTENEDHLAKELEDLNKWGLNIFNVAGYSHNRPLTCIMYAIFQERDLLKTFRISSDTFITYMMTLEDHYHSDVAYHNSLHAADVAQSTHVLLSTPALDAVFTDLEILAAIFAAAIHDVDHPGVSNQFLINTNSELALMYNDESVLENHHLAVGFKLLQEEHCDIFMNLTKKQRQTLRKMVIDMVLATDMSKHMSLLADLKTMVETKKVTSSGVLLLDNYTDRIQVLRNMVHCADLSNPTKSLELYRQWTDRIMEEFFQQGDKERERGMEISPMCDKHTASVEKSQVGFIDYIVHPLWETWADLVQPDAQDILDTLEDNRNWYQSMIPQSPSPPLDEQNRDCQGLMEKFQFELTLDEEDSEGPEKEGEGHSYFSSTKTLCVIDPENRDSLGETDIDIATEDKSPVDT
Sequence of Luciferin 4-monooxygenase (Photinus pyralis) (P08659 whole entry, looked up): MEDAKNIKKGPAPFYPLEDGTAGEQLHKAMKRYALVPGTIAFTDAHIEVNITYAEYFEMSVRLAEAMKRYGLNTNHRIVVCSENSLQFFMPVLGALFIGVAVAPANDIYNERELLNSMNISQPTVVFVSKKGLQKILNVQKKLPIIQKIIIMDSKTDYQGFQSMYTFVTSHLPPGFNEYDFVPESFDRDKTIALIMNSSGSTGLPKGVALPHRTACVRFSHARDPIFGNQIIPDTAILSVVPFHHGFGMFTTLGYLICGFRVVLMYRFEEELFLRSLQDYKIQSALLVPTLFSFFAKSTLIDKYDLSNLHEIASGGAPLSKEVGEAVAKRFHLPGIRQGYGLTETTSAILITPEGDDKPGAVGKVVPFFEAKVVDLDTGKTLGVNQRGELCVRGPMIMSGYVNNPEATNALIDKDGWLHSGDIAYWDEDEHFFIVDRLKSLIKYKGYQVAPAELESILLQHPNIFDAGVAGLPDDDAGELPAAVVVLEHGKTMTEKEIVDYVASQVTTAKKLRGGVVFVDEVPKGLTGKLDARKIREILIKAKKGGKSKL
Sequence of Glucocorticoid receptor (Homo sapiens) (P04150 whole entry, looked up, the tested form may be a part): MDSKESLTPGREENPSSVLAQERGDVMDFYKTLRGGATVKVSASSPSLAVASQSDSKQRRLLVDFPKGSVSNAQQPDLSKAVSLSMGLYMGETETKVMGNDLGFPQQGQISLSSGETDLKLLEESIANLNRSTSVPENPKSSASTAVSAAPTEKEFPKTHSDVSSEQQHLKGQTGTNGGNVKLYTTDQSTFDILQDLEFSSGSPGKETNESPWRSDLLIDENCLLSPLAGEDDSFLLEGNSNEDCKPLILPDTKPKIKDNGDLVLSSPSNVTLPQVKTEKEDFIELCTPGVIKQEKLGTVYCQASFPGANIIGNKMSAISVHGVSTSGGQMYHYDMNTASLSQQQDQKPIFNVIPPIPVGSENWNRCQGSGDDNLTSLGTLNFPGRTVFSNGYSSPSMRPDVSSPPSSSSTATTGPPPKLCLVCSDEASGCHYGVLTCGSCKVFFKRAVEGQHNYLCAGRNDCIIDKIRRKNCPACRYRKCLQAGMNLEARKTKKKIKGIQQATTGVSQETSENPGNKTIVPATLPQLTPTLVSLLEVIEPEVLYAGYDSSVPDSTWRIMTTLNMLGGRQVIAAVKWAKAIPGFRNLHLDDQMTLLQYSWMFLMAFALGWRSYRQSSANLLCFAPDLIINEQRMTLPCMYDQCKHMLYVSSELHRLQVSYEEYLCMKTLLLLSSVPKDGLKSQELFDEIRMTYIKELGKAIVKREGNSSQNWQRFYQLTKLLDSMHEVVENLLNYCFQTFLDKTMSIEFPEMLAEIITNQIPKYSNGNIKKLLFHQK
Sequence of Cytochrome P450 3A4 (Homo sapiens) (P08684 whole entry, looked up): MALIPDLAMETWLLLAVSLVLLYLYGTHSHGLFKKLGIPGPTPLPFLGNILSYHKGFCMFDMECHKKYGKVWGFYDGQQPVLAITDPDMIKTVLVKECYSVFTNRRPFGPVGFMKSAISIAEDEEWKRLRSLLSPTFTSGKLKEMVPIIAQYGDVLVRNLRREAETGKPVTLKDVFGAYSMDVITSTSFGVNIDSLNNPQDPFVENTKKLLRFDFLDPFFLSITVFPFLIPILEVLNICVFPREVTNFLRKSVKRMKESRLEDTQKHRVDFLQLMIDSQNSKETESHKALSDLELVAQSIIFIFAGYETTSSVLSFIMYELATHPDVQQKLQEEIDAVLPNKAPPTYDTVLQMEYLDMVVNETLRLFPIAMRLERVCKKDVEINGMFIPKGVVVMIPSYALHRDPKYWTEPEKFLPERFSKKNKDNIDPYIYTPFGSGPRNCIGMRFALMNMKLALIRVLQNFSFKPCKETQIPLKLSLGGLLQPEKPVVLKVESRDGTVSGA

Cn1c(=O)c2c(ncn2C[C@@H](O)CO)n(C)c1=O
inactive: activity change, negative = inhibition [1] 9.72% [at 17.2 µM] | Potency [2] | activity change, negative = inhibition [3] -4.3% [at 17.2 µM] | activity, negative = inhibition [4] 11.3% [at 17.2 µM] | Potency [5] > 20.6 µM | Potency [6] > 20.6 µM | Potency [7] | Potency [8] | activity change, negative = inhibition ([9]; at 25.7 µM (top of the series)) 0.654% | Potency [10] | outcome [11] | activity, negative = inhibition ([12]; parasite line A) 0.439% | activity, negative = inhibition ([12]; parasite line B) -2.95% | Potency [13] | Potency [14] | Potency [15] | Potency [16] | Potency [17] | Potency [18] | Potency [19]
-0.706%: max response [9, 22]
-0.539%: max response [9, 21]

CCN1CCC[C@@H]1CNC(=O)c1cc(S(N)(=O)=O)ccc1OC
-12.9%: max response [9, 21]
-11.7%: max response [9, 22]
inactive: activity change, negative = inhibition [1] 5.34% [at 38 µM] and 0.665% [at 38 µM] | Potency [2] | activity, negative = inhibition [4] 26.6% [at 38 µM] | Potency [5] > 46 µM | Potency [6] > 46 µM | Potency [7] | Potency [8] | activity change, negative = inhibition ([9]; at 57.5 µM (top of the series)) 3.26%

CC1CC2C3CCC4=CC(=O)C=C[C@@]4(C)[C@]3(F)C(O)C[C@]2(C)[C@]1(O)C(=O)CO (stereo partly specified)
20% and 4.4%: max response [9, 21]
inactive: activity change, negative = inhibition ([9]; at 57.5 µM (top of the series)) -0.857% and 2.9% | Potency [10]
23.5% and 9.45%: max response [9, 22]

O=C(O)/C=C\c1ccc(Cn2ccnc2)cc1
-6.14%: max response [9, 21]
inactive: activity change, negative = inhibition [1] -4.02% [at 17.2 µM] | activity change, negative = inhibition [3] -0.213% [at 17.2 µM] | activity, negative = inhibition [4] 6.45% [at 17.2 µM] | Potency [5] > 20.6 µM | Potency [6] > 20.6 µM | Potency [7] | Potency [8] | activity change, negative = inhibition ([9]; at 25.7 µM (top of the series)) 0.716% | Potency [10] | outcome [11] | activity, negative = inhibition ([12]; parasite line A) 2.69% | activity, negative = inhibition ([12]; parasite line B) -5.94% | Potency [13] | Potency [14] | Potency [15] | Potency [16] | Potency [17] | Potency [18] | Potency [19]
-3.7%: max response [9, 22]
active: Potency [2] 12.6 µM

COc1ccc(C[C@@H]2c3cc(OC)c(OC)cc3CC[N@+]2(C)CCC(=O)OCCCCCOC(=O)CC[N@@+]2(C)CCc3cc(OC)c(OC)cc3[C@H]2Cc2ccc(OC)c(OC)c2)cc1OC
15.3%: max response [9, 21]
6.6%: max response [9, 22]
inactive: activity change, negative = inhibition [1] -6.73% [at 17.2 µM] | Potency [2] | activity change, negative = inhibition [3] -23.4% [at 17.2 µM] | activity, negative = inhibition [4] 10.6% [at 17.2 µM] | Potency [5] > 20.6 µM | Potency [6] > 20.6 µM | Potency [7] | Potency [8] | Potency [20] | activity change, negative = inhibition ([9]; at 25.7 µM (top of the series)) -3.87% | Potency [10] | outcome [11] | activity, negative = inhibition ([12]; parasite line A) -5.94% | activity, negative = inhibition ([12]; parasite line B) 13.8% | Potency [13] | Potency [14] | Potency [15] | Potency [16] | Potency [17] | Potency [18] | Potency [19]
